Results taken from PubChem BioAssay (NCI).
This is part of a sample that, as a whole, favours compounds with a hit. Of some 79,000 tested, about 15% had one in any assay. Activity calls are given as the source filed them. Cut-off read from the data, not from the text of the source: active = growth inhibition above about 70%; inactive = the rest.

Assay: NCI Yeast Anticancer Drug Screen. Data for the cln2 rad14 strain (AID 165);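 note: 0% = growth equal to vehicle treated cultures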
Conditions: S. cerevisiae cln2 rad14 strain, at 50.0 µM, active compounds read high
Method in brief: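 The screen exposed genetically defined yeast (cln2 rad14) to test compounds and scored growth inhibition relative to vehicle-treated controls.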

Question: For COc1cc(S(N)(=O)=O)c(OC)cc1N, which growth inhibition is on record?
Answer: 8.8% (inactive)

Question: With O=C1CCCNC(=O)CCCN1 as the compound, how does the growth inhibition read?
Answer: -40.5% (inactive)

Question: For N#CCCn1[nH]c(=O)c(Cl)c(Cl)c1=O, which growth inhibition is on record?
Answer: -6.8% (inactive)

Question: With c1csc(-c2nn3c(C45CC6CC(CC(C6)C4)C5)nnc3s2)c1 as the compound, how does the growth inhibition read?
Answer: -11.3% (inactive)

Question: With O=C(Nc1ccc(Cl)cc1)C(=O)C1=C(O)c2ccccc2OC1 as the compound, how does the growth inhibition read?
Answer: 11.4% (inactive)

Question: For COc1cc2c(cc1OC)C(C(CO)CO)N(CC(O)CCl)CC2 (configuration not stated), which growth inhibition is on record?
Answer: -6.65% (inactive)

Question: For CCC(c1ccco1)C(C#N)C(=O)OC(C)(C)C (configuration not stated), which growth inhibition is on record?
Answer: -5.8% (inactive)

Question: For CSc1nc2cc(S(=O)(=O)N3CCCCC3)ccc2s1, which growth inhibition is on record?
Answer: -52.6% (inactive)

Question: With CC(S)c1ccccc1 (configuration not stated) as the compound, how does the growth inhibition read?
Answer: 11.9% (inactive)

Question: Which growth inhibition does the source give for CN(C(=O)c1ccc(C(=N)N)cc1)c1ccccc1 here?
Answer: -12.8% (inactive)

Question: Which growth inhibition does the source give for CC(=O)Nc1cc(OC(C)=O)nc2c1CCC2 here?
Answer: 7.95% (inactive)

Question: For COC1/C=C/C(C)C(C(C)C(OC)C(C)CCC(=O)C(C)C(C/C=C/N(C)C=O)OC)OC(=O)/C=C/C=C(\C)CC(OC)C(OC)C2=CC(=O)O[C@@H](C(C)C(OC)CC(OC)/C=C/C(C)C(O)C1)[C@H]2O (some centres not stated), which growth inhibition is on record?
Answer: 89.8% (active)

Question: Which growth inhibition does the source give for CC1COC(C)(C)O1 (configuration not stated) here?
Answer: 0.65% (inactive)

Question: With CCOC(=O)Sc1nccn1C as the compound, how does the growth inhibition read?
Answer: -4.7% (inactive)

Question: For CC1CC/C(=N\O)CCCCC(=O)O1 (configuration not stated), which growth inhibition is on record?
Answer: -33.4% (inactive)

Question: With CC(=O)OC[C@]1(C)CCCC2(C)C1CCC1C=C(C)[C@H]3CCC12C3 (some centres not stated) as the compound, how does the growth inhibition read?
Answer: -1.65% (inactive)

Question: With CCCC1OC1(CC)C(=O)OCC(CC)(COC(=O)C1(CC)OC1CCC)COC(=O)C1(CC)OC1CCC (configuration not stated) as the compound, how does the growth inhibition read?
Answer: -2.05% (inactive)
